# Measured values: PMC12820563, “FoxP3 forms a head-to-head dimer in vivo and stabilizes its multimerization on adjacent microsatellites”
# In all, about 16,000 sequences were measured (“rpm ratio (pull-down/input)”: median about 0.94, highest 2% from about 1.7 on). The sample holds the highest values, similar sequences and a random draw of the others, so the mix is not that of the screen.
# Target: T1, MBP-FoxP1dN (Mus musculus, UniProt P58462 326-579)
# T1 sequence: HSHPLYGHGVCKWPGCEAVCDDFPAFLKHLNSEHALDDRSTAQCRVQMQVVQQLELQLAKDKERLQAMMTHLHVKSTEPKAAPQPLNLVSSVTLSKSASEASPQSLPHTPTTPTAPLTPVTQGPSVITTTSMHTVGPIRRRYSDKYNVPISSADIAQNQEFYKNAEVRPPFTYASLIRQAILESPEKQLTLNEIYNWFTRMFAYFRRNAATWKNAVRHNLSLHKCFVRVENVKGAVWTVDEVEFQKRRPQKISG
# Test: PD-seq (MBP pull-down with sequencing); 20 mM Tris-HCl pH 7.5, 100 mM NaCl, 1.5 mM MgCl2, 0.4 uM protein, 0.1 uM dsDNA library, 30 min, room temperature, amylose pull-down; high values mean tight binding
# Conditions: protein: recombinant; tags: His6-MBP; chain copies: 2; dsDNA, one strand shown
# Procedure, shortened: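 Protein and DNA were mixed at 0.4 µM and 0.1 µM and held for 30 min at room temperature in Tris pH 7.5 buffer with NaCl and MgCl2; the protein was a His6-MBP-tagged, N-terminally truncated mouse FoxP3 or FoxP1 fragment from E. coli, and the DNA a Klenow-filled double-stranded degenerate library. Amylose resin captured the complexes, which were washed three times. Binding is read as reads-per-million enrichment of pull-down versus input after Illumina sequencing, with replicates pooled.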
row,Sequence,binding signal
1,GATGATTGTTCTCCCAGCTGATGAATTTTTCATCTCGAGTAAACAAATTTTCCTAATCTTTCTGTTCAAGCGCCATCTAC,0.937 RPM ratio (pull-down/input)
2,GATGATTGTTCTCCCAGCTGATGAATTCGCTTAATCGAGTAAACAAATTTTCCTAATCTTTCTGTTCAAGCGCCATCTAC,0.936 RPM ratio (pull-down/input)
3,GATGATTGTTCTCCCAGCTGATGAATTGAAACGCTCGAGTAAACAAATTTTCCTAATCTTTCTGTTCAAGCGCCATCTAC,0.86 RPM ratio (pull-down/input)
4,GATGATTGTTCTCCCAGCTGATGAATTCCTTTAGTCGAGTAAACAAATTTTCCTAATCTTTCTGTTCAAGCGCCATCTAC,0.819 RPM ratio (pull-down/input)
5,GATGATTGTTCTCCCAGCTGATGAATTGCTCTTATCGAGTAAACAAATTTTCCTAATCTTTCTGTTCAAGCGCCATCTAC,1.17 RPM ratio (pull-down/input)
6,GATGATTGTTCTCCCAGCTGATGAATTGCAAAAATCGAGTAAACAAATTTTCCTAATCTTTCTGTTCAAGCGCCATCTAC,1.55 RPM ratio (pull-down/input)
7,GATGATTGTTCTCCCAGCTGATGAATTTACAACATCGAGTAAACAAATTTTCCTAATCTTTCTGTTCAAGCGCCATCTAC,1.67 RPM ratio (pull-down/input)
8,GATGATTGTTCTCCCAGCTGATGAATTAGATTTATCGAGTAAACAAATTTTCCTAATCTTTCTGTTCAAGCGCCATCTAC,1.13 RPM ratio (pull-down/input)
9,GATGATTGTTCTCCCAGCTGATGAATTAACAATATCGAGTAAACAAATTTTCCTAATCTTTCTGTTCAAGCGCCATCTAC,1.87 RPM ratio (pull-down/input)
10,GATGATTGTTCTCCCAGCTGATGAATTGGTTATTTCGAGTAAACAAATTTTCCTAATCTTTCTGTTCAAGCGCCATCTAC,1.13 RPM ratio (pull-down/input)
11,GATGATTGTTCTCCCAGCTGATGAATTTCCTGACTCGAGTAAACAAATTTTCCTAATCTTTCTGTTCAAGCGCCATCTAC,0.753 RPM ratio (pull-down/input)
12,GATGATTGTTCTCCCAGCTGATGAATTTCTTATCTCGAGTAAACAAATTTTCCTAATCTTTCTGTTCAAGCGCCATCTAC,0.829 RPM ratio (pull-down/input)
13,GATGATTGTTCTCCCAGCTGATGAATTGTGTACATCGAGTAAACAAATTTTCCTAATCTTTCTGTTCAAGCGCCATCTAC,2 RPM ratio (pull-down/input)
14,GATGATTGTTCTCCCAGCTGATGAATTACCCATATCGAGTAAACAAATTTTCCTAATCTTTCTGTTCAAGCGCCATCTAC,1.07 RPM ratio (pull-down/input)
15,GATGATTGTTCTCCCAGCTGATGAATTAGCACCGTCGAGTAAACAAATTTTCCTAATCTTTCTGTTCAAGCGCCATCTAC,0.962 RPM ratio (pull-down/input)
16,GATGATTGTTCTCCCAGCTGATGAATTTTTTGTGTCGAGTAAACAAATTTTCCTAATCTTTCTGTTCAAGCGCCATCTAC,1.12 RPM ratio (pull-down/input)
17,GATGATTGTTCTCCCAGCTGATGAATTTCTGTATTCGAGTAAACAAATTTTCCTAATCTTTCTGTTCAAGCGCCATCTAC,1.3 RPM ratio (pull-down/input)
18,GATGATTGTTCTCCCAGCTGATGAATTTATTTTCTCGAGTAAACAAATTTTCCTAATCTTTCTGTTCAAGCGCCATCTAC,1.77 RPM ratio (pull-down/input)
19,GATGATTGTTCTCCCAGCTGATGAATTGATGTTGTCGAGTAAACAAATTTTCCTAATCTTTCTGTTCAAGCGCCATCTAC,2.52 RPM ratio (pull-down/input)

row,Sequence,binding signal
1,GATGATTGTTCTCCCAGCTGATGAATTGTTTTATTCGAGTAAACAAATTTTCCTAATCTTTCTGTTCAAGCGCCATCTAC,1.6 RPM ratio (pull-down/input)
2,GATGATTGTTCTCCCAGCTGATGAATTACCAATTTCGAGTAAACAAATTTTCCTAATCTTTCTGTTCAAGCGCCATCTAC,1.13 RPM ratio (pull-down/input)
3,GATGATTGTTCTCCCAGCTGATGAATTTTTTTGGTCGAGTAAACAAATTTTCCTAATCTTTCTGTTCAAGCGCCATCTAC,0.952 RPM ratio (pull-down/input)
4,GATGATTGTTCTCCCAGCTGATGAATTACGTAAGTCGAGTAAACAAATTTTCCTAATCTTTCTGTTCAAGCGCCATCTAC,1.14 RPM ratio (pull-down/input)
5,GATGATTGTTCTCCCAGCTGATGAATTACAACAATCGAGTAAACAAATTTTCCTAATCTTTCTGTTCAAGCGCCATCTAC,2.1 RPM ratio (pull-down/input)
6,GATGATTGTTCTCCCAGCTGATGAATTTGTGTGATCGAGTAAACAAATTTTCCTAATCTTTCTGTTCAAGCGCCATCTAC,1.3 RPM ratio (pull-down/input)
7,GATGATTGTTCTCCCAGCTGATGAATTTGTATACTCGAGTAAACAAATTTTCCTAATCTTTCTGTTCAAGCGCCATCTAC,2.13 RPM ratio (pull-down/input)
8,GATGATTGTTCTCCCAGCTGATGAATTGTATGTATCGAGTAAACAAATTTTCCTAATCTTTCTGTTCAAGCGCCATCTAC,1.67 RPM ratio (pull-down/input)
9,GATGATTGTTCTCCCAGCTGATGAATTAAAACAATCGAGTAAACAAATTTTCCTAATCTTTCTGTTCAAGCGCCATCTAC,2 RPM ratio (pull-down/input)
10,GATGATTGTTCTCCCAGCTGATGAATTGGACTATTCGAGTAAACAAATTTTCCTAATCTTTCTGTTCAAGCGCCATCTAC,0.893 RPM ratio (pull-down/input)
11,GATGATTGTTCTCCCAGCTGATGAATTTATGTCGTCGAGTAAACAAATTTTCCTAATCTTTCTGTTCAAGCGCCATCTAC,1.14 RPM ratio (pull-down/input)
12,GATGATTGTTCTCCCAGCTGATGAATTCGGTTTCTCGAGTAAACAAATTTTCCTAATCTTTCTGTTCAAGCGCCATCTAC,0.847 RPM ratio (pull-down/input)
13,GATGATTGTTCTCCCAGCTGATGAATTATTATTCTCGAGTAAACAAATTTTCCTAATCTTTCTGTTCAAGCGCCATCTAC,1.45 RPM ratio (pull-down/input)
14,GATGATTGTTCTCCCAGCTGATGAATTATTCGTTTCGAGTAAACAAATTTTCCTAATCTTTCTGTTCAAGCGCCATCTAC,1.01 RPM ratio (pull-down/input)
15,GATGATTGTTCTCCCAGCTGATGAATTCTATACGTCGAGTAAACAAATTTTCCTAATCTTTCTGTTCAAGCGCCATCTAC,0.962 RPM ratio (pull-down/input)
16,GATGATTGTTCTCCCAGCTGATGAATTTGGTTATTCGAGTAAACAAATTTTCCTAATCTTTCTGTTCAAGCGCCATCTAC,1.15 RPM ratio (pull-down/input)
17,GATGATTGTTCTCCCAGCTGATGAATTAATGTTTTCGAGTAAACAAATTTTCCTAATCTTTCTGTTCAAGCGCCATCTAC,2.45 RPM ratio (pull-down/input)
18,GATGATTGTTCTCCCAGCTGATGAATTTCTTGATTCGAGTAAACAAATTTTCCTAATCTTTCTGTTCAAGCGCCATCTAC,1.01 RPM ratio (pull-down/input)
